# Source: PubChem
# Compounds with a hit are over-represented: about 1.1% of the library has one in this group of screens.
# SRC2 inh: inhibition of GAL4-SRC2 driven luciferase reporter, primary screen, SRC2 inhibitor project, cell-based, luminescence. HEK293 GAL4-SRC2 luciferase reporter. inhibition, % at 9 µM. hit rate 0.17% among 370,000;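 active = inhibition above the mean inhibition of all tested compounds plus 3 SD, set per campaign, cut at about 52% in these data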;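 note: 0% = DMSO treated cells and 100% = cells given Gossypol at 36 µM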
# NR2F2 inh: NR2F2 transcriptional activity inhibitors, primary screen, cell-based, luciferase reporter, HEK293T, luminescence; HEK293T NGFI-A luciferase reporter; inhibition, % at 8.6 µM; hit rate 0.7% among 370,000;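 active = inhibition above a per-plate cutoff, mean inhibition of test wells between control levels plus 3 SD, cut at about 38% in these data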;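 note: cells cotransfected with COUP-TFII expression vector driving the NGFI-A reporter; 0% = median of COUP-TF2 test wells and 100% = reporter-only cells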
# LRH-1 inv ag: LRH-1 (NR5A2) inverse agonists, primary screen, cell-based, luminescence, HEK293T, StAR-luciferase reporter | LRH-1 transfected, 24 h | Nuclear receptor subfamily 5 group A member 2 (Homo sapiens), O00482 | hit rate 0.13% among 360,000 | inhibition, % at 3.6 µM;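 active = inhibition above the mean inhibition of all tested compounds plus 3 SD, cut at about 73% in these data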;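 note: 0% = DMSO wells and 100% = reporter-only cells lacking LRH-1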
# GalR3 antag: GalR3 antagonists in HEK293 cells, primary screen, cell-based, fluorescence readout; AID 651719, 2012; inhibition, % at 3 µM; Galanin receptor type 3 (Homo sapiens), O60755; HEK293 GalR3-CNG cAMP membrane potential fluorescence; galR3 body fused to GalR1 C-terminus; hit rate 0.44% among 360,000;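 active = inhibition above the screen-wide average plus 3 SD, cut at about 13% in these data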;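 note: forskolin and galanin both at EC90 stimulate the cells; cAMP rise reported by CNG channel membrane potential dye signal; 0% = forskolin plus galanin with DMSO and 100% = forskolin alone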
# SRC1 inh: SRC1 coactivator transcriptional activity inhibitors, primary screen, cell-based, luminescence; Nuclear receptor coactivator 1 (Homo sapiens), Q15788; hit rate 0.12% among 360,000; inhibition, % at 3.6 µM; HEK293 GAL4-SRC1 luciferase reporter;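 active = inhibition above the campaign mean plus 3 SD, with each screening campaign given its own cutoff, cut at about 60% in these data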;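 note: 0% = DMSO treated cells and 100% = gossypol at 36 µM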
# SRC3 inh: SRC3 coactivator transcriptional activity inhibitors, primary screen, cell-based, luminescence; Nuclear receptor coactivator 3 (Homo sapiens), Q9Y6Q9; HEK293 GAL4-SRC3 luciferase reporter; inhibition, % at 3.6 µM; hit rate 0.17% among 360,000; AID 588352, 2011;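 active = inhibition above a per-campaign cutoff, the mean of all compounds plus 3 SD, cut at about 60% in these data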;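 note: 0% = DMSO-treated cells and 100% = gossypol-treated cells at 36 µM; higher means less SRC3-driven luciferase light from the GAL4 reporter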
# * hit, by the source's call; i = inactive; x = no result given.
SMILES,SRC2 inh,NR2F2 inh,LRH-1 inv ag,GalR3 antag,SRC1 inh,SRC3 inh
CCCN(CC)c1ncnc2[nH]ncc12,55*,14,41,-7,65*,65*
Cc1nc(N2CCOCC2)c2c(C)c(C(=O)Nc3ccc(F)cc3Cl)sc2n1,23,6,7,14*,2,-3
COc1ncc(-c2ccc(N3C(c4ccsc4)=Cc4ccccc4C3CC(C)=O)cc2)cn1 (configuration not stated),-23,-8,-13,-7,x,x
CCCCN(CC)Cc1ccc(CNC(=S)Nc2ccc(C)cc2Cl)o1,53*,9,9,-6,15,36
Cc1ccc(OCC(=O)c2cc(C)n(CC(F)(F)F)c2C)c([N+](=O)[O-])n1,2,8,3,-5,-24,-4
COc1ccc2c(c1)-c1c(ssc1=S)C(C)(C)N2,42,24,46,-3,58,66*
N#CC1=C(N)SC(N)=C(C#N)C1c1cccc(O)c1,-13,7,16,60*,2,-7
Cc1ccc(NC(=O)CCN2CCCCC2)cc1,59*,-17,9,-8,20,8
COc1cccc(Cn2cc(COC(=O)NCCc3ccccc3)nn2)c1,2,6,x,x,x,x
O=C(NC1CCCc2c1cnn2-c1ccccc1F)c1ccccn1 (configuration not stated),11,-51,-34,-7,21,-47
Cc1ccc(N2C(=O)c3cccc4c(N)ccc(c34)C2=O)c2cccnc12,22,-43,12,19*,-10,6
O=C(Nc1ccc(NC(=O)c2cccs2)cc1)c1cccs1,-75,-39,-76,0,-46,-83
O=c1c2cc3cc(Cl)ccc3nc2ncn1N1CCCCC1,-9,-6,x,x,x,x
O=C(O)CCSCC(=O)c1ccc2c(c1)OCCO2,56*,34,8,0,11,22
N=c1c2c(-c3ccccc3)c(-c3ccccc3)n(Cc3ccccc3)c2ncn1CCCn1ccnc1,-32,14,40,-7,50,67*
COC(=O)c1cccc(NS(C)(=O)=O)c1C,-8,1,-8,-4,-11,-3
CC(=O)c1c(C)[nH]c(C(=O)OCC(=O)Nc2cc(S(=O)(=O)N3CCCC3)ccc2Cl)c1C,2,-19,34,-8,23,32
COc1ccc(CCNC(=O)c2nnn(-c3ccc4c(c3)OCCO4)c2N)cc1OC,55*,93*,48,-1,58,58
CCc1ccc(-c2nc(CSCC(=O)NC3CC3)c(C)o2)cc1,56*,22,18,-9,19,20
Cc1ccc(-n2ncc3c(N4CCCC4)ncnc32)c(C)c1,-95,-39,-84,-2,-51,-41
CCOc1ccc(-n2c(C)c(C(C)=O)c3cc(O)ccc32)cc1,4,9,4,-6,61*,56
O=C1CCC2S/C(=C/Nc3ccc(C(F)(F)F)cc3)C(=O)N12 (configuration not stated),72*,32,10,-7,33,31
CCOC(=O)Cn1cc(CN2C(C(=O)OC)CN(CCO)CCS2(=O)=O)nn1 (configuration not stated),-18,-13,x,x,x,x
O=C(OC12CCCN(C1)/C(=C/c1ccccc1)C2)c1ccccc1 (configuration not stated),-11,-7,x,x,x,x
CC(C)(C)c1ccc(C(=O)Nc2sc3c(c2C(=O)O)CCC3)cc1,68*,29,84*,-5,67*,77*
SMILES,SRC2 inh,NR2F2 inh,LRH-1 inv ag,GalR3 antag,SRC1 inh,SRC3 inh
COC(=O)[C@]12C[C@H](CC(=O)NCc3ccc(OC)c(OC)c3)C(=O)N(Cc3cccc4ccccc34)C1=C[C@H](COCc1ccccc1)O[C@@H]2C,18,8,x,x,x,x
CCOC(=O)c1c(C)n(C)c2ccc(O)c(CN3CCN(C)CC3)c12,-16,-7,26,-4,3,17
S=c1nc(Cc2ccc(Cl)cc2)[nH]c2ccccc12,12,8,13,13*,1,5
COc1ccc(/C=C2\SC(=S)N(CCCC(=O)Nc3ccc(O)cc3)C2=O)cc1,60*,21,11,-3,9,19
COCCn1c(C)cc(C(=O)COc2ccc(C)nc2[N+](=O)[O-])c1C,54*,5,18,-3,39,37
CCCC[C@H]1C2CC(OC(=O)Nc3ccccc3)C(C2)[C@H]2CCCCN21 (some centres not stated),11,-8,x,x,x,x
Cn1c(/C=C/c2ccc(Cl)cc2)c([N+](=O)[O-])c(=O)n(C)c1=O,29,-6,29,-15,29,62*
CCOc1ccc(S(=O)(=O)N2CCN(S(=O)(=O)c3ccc(C(C)=O)cc3)CC2)cc1,19,-3,-6,-7,-2,13
COc1ccc(N2CCN(C(=O)Oc3ccc([N+](=O)[O-])cc3)CC2)cc1,14,12,11,-6,x,x
CC(C)CN1CN2Cc3cc(F)ccc3C2CS1(=O)=O (configuration not stated),7,-13,x,x,x,x
COc1cccc(-c2nc(NCc3cccnc3)c3ccccc3n2)c1O,-26,9,3,-8,-24,-50
O=C(Nc1ccc(OC(F)(F)F)cc1)Nc1cccc([N+](=O)[O-])c1,-5,-6,29,-6,-2,62*
CC(C)C[C@H]1COc2cc(Br)ccc2S(=O)(=O)N1Cc1cn(Cc2ccc(C(F)(F)F)cc2)nn1,-35,-3,x,x,x,x
COc1ccc(-c2cc(-c3nc4ccccn4c3NCc3ccccc3)ccc2OC)cc1,91*,101*,91*,-5,15,64*
